# Inconclusive results are not listed. Active and inactive are the calls of the source. Unless noted, the call rests on the fitted dose curve; in most records, active means well fitted curve in either direction with a large enough effect (not every such curve was filed as active); inconclusive means small, poorly fitted or top-dose-only effect, or another doubt; inactive means flat fitted curve, though single readings scatter.
# Assays:
# [1] = biological target: Lysosomal acid glucosylceramidase (Homo sapiens) (UniProt P04062); assay: Glucocerebrosidase-p2 (AID 348; in the data active means potency below about 10 µM; further: potency means the concentration at half of the fitted maximal effect); conditions: purified GBA, blue fluorogenic substrate, 40 min
# Lysosomal acid glucosylceramidase (Homo sapiens), sequence (P04062 whole entry, looked up): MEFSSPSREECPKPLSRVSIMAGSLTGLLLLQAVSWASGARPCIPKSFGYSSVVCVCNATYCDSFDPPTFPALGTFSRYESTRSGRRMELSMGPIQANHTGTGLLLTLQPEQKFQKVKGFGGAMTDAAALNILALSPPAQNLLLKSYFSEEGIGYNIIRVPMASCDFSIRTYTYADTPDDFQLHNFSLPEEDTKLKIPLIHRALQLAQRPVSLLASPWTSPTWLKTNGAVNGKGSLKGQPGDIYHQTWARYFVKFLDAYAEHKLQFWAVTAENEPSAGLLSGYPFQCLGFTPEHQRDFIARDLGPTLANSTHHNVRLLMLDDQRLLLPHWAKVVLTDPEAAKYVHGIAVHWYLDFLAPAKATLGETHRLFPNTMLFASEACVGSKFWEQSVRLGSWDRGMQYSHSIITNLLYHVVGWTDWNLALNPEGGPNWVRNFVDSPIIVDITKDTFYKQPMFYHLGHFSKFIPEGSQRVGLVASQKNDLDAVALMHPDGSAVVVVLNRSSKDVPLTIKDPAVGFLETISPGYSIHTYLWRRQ
# Method in brief: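 Compounds titrated from 0.6 nM upwards against 0.2 nM enzyme in pH 5.9 citric acid/KH2PO4, taurocholate, tween-20; blue fluorogenic substrate 80 uM, 40 min room temperature, stopped and read Ex 365/Em 440 for AC50.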
# [2] = AP1 Signaling Pathway (AID 357); conditions: ME-180 AP-1-bla reporter, EGF-induced, beta-lactamase ratio, 5 h; at 7.69 µM (top of the series) unless noted;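 further: ME-180 reporter cells stimulated with EGF at its EC50 level; on the % scale 0 is the no-effect control and ±100 the full control effect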
# Method in brief: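 Modulation of EGF-driven AP-1 transcription was assessed with a beta-lactamase reporter in ME-180 cells. Compound and EC50 EGF were co-incubated 5 hours at 37 °C before 2.5-hour CCF4 loading at room temperature and dual-emission reading.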
# [3] = biological target: Cytochrome P450 1A2 (Homo sapiens) (UniProt P05177); assay: p450-cyp1a2 (AID 410; calls by dose curve; further: potency means the concentration at half of the fitted maximal effect;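 on activity change, negative = inhibition: -100% = full effect of reference inhibitor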); conditions: recombinant CYP1A2, luciferin-ME demethylation, luminescence; series mostly up to 57 µM
# Cytochrome P450 1A2 (Homo sapiens), sequence (P05177 whole entry, looked up): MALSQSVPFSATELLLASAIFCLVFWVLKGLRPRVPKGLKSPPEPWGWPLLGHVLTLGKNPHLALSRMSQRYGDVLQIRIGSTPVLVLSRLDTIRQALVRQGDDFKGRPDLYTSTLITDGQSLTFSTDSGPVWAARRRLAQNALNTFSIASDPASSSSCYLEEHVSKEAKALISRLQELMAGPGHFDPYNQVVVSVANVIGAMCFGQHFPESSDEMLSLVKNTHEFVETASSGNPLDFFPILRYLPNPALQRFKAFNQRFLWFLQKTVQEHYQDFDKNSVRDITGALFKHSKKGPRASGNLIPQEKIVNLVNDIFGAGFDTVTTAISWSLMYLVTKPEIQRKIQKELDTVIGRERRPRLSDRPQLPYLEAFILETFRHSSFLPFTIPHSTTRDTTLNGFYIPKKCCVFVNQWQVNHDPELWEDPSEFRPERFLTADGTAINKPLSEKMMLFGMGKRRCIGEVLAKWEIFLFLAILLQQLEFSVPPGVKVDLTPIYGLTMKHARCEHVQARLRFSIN
# Method in brief: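 Human CYP1A2 (20nM) demethylated Luciferin-ME at its Km (100uM) in 100mM KPO4. After 10 min compound preincubation, NADPH regeneration ran the reaction 60 min at room temperature. Luciferin was read by luminescence, normalized to 57 uM furafylline.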
# [4] = NFAT Signaling Pathway (AID 444); conditions: Jurkat NFAT-bla M1, carbachol, beta-lactamase ratio, 5 h; at 7.69 µM (top of the series) unless noted;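 further: carbachol stimulus at about its EC50 of 1 µM final; on the % scale 0 is the no-effect control and ±100 the full control effect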
# Method in brief: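 Read-out: CCF4 FRET ratio (460 nm/530 nm) after 1 h RT dye loading, used for %activity and AC50 from titration series. Cells: Jurkat NFAT-β-lactamase/M1 line, treated with compound plus 1 uM carbachol for 5 h, 37 °C.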
# [5] = Stat Signaling Pathway (AID 446); conditions: ME-180 SIE beta-lactamase reporter, IL-6 stimulated, 5 h; at 7.69 µM (top of the series) unless noted;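 further: ME-180 cervical cancer cells given 40 pM IL-6 alongside compound; SIE-controlled beta-lactamase reporter measured as 460/530 nm FRET emission ratio; on the % scale 0 is the no-effect control and ±100 the full control effect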
# Method in brief: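 IL-6/STAT signaling read in ME-180 cells via an SIE beta-lactamase reporter. Stimulus was 40 pM IL-6 (its AC50) for 5 hrs, so both activation and inhibition register.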
# [6] = biological target: Glucocorticoid receptor (Homo sapiens) (UniProt P04150); assay: GR-EFC Redistribution (AID 451; calls by dose curve; further: potency means the concentration at half of the fitted maximal effect); conditions: CHO-K1 GR-EFC translocation, beta-gal luminescence, 2 h
# Glucocorticoid receptor (Homo sapiens), sequence (P04150 whole entry, looked up, the tested form may be a part): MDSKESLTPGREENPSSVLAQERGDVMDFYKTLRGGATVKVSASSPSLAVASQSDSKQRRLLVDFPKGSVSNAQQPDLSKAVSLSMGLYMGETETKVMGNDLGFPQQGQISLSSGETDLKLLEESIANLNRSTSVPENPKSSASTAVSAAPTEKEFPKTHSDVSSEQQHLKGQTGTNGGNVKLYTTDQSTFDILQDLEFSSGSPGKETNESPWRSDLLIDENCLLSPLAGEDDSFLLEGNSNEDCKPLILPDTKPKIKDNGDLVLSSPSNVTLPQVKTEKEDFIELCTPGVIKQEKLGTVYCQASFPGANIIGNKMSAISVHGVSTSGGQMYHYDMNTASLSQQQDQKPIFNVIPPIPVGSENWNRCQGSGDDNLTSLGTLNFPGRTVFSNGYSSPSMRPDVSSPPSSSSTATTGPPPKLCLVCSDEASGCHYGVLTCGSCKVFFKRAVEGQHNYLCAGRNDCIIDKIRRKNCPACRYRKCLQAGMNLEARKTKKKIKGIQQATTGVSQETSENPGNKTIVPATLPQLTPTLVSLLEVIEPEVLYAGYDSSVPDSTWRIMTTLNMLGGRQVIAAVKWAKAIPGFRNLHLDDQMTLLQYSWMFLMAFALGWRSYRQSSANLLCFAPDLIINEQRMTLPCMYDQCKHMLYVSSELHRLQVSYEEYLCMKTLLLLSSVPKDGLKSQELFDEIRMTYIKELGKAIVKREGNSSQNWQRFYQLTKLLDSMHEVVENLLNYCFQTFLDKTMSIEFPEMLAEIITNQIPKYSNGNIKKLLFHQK
# Method in brief: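 Translocation of GR-ED fusion to nuclear EA restores b-gal, read by luminescence after 1 h room-temperature detection. Engineered CHO-K1 biosensor cells, 1,000/well, exposed 2 h at 37 C to titrations up to 46 uM final.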
# [7] = biological target: Mitogen-activated protein kinase 10 (Mus musculus) (UniProt Q61831); assay: JNK3 AlphaScreen Assay (AID 530); conditions: JNK3 lysate, c-Jun phosphorylation; series mostly up to 57.1 µM;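 further: kinase came from lysate of stimulated human HepG2 cells; signal reports phosphorylation of biotinylated GST-cJun 1-79 at Ser73 with 10 µM ATP; on the % scale 0 is the no-effect control and ±100 the full control effect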
# Method in brief: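 Room-temperature AlphaScreen kinase assay; pre-activated HepG2 lysate as JNK3 source, biotin-GST-cJun(1-79) substrate, 10 uM ATP, compound 15 min preincubation.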
# [8] = biological target: Cytochrome P450 3A4 (Homo sapiens) (UniProt P08684); assay: qHTS Assay for Inhibitors and Substrates of Cytochrome P450 3A4 (AID 884; active means well fitted curve in the direction sought with a large enough effect; an effect the other way counts as inactive or inconclusive; further: nearly all actives have a fitted effect of over 50% in size; further: potency means the concentration at half of the fitted maximal effect); conditions: recombinant CYP3A4, Luciferin-PPXE luminescence; series mostly up to 57.1 µM
# Cytochrome P450 3A4 (Homo sapiens), sequence (P08684 whole entry, looked up): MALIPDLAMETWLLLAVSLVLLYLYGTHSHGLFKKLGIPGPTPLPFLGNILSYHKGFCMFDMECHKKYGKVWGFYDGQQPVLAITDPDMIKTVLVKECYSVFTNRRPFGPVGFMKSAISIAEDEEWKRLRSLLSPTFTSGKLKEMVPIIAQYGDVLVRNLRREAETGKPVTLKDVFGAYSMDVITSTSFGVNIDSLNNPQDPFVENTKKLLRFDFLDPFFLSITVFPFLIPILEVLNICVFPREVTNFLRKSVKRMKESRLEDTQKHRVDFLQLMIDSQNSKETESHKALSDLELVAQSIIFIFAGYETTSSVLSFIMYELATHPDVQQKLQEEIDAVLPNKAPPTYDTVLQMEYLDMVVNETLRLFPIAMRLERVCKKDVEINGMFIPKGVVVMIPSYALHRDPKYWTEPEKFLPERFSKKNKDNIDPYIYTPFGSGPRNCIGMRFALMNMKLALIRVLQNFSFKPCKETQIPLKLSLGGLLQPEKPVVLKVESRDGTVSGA
# Method in brief: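 20 nM human CYP3A4 with 25 uM Luciferin-PPXE (at KM) in 200 mM KPO4, preincubated 10 min with compound; NADPH regeneration started a 60 min RT reaction. Luciferin detected by luminescence, normalized to 57 uM ketoconazole as full inhibition.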
# [9] = biological target: Cytochrome P450 3A4 (Homo sapiens) (UniProt P08684); assay: qHTS Assay for Activators of Cytochrome P450 3A4 (AID 885; active means well fitted curve in the direction sought with a large enough effect; an effect the other way counts as inactive or inconclusive; further: nearly all actives have a fitted effect of over 65% in size); conditions: recombinant CYP3A4, Luciferin-PPXE luminescence, 60 min; series mostly up to 57.1 µM
# Method in brief: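 Quantitative HTS format: compounds preincubated with 20nM human CYP3A4 and Luciferin-PPXE substrate at KM, reaction started by NADPH regeneration, stopped after 60 min, luciferase luminescence read 20 min later.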
# [10] = qHTS Assay for Lipid Storage Modulators (AID 1519; calls by dose curve); conditions: Drosophila S3 cells, BODIPY lipid droplet/cell ratio, laser cytometry, cells loaded with oleic acid; for activity change, negative = inhibition: at 57.5 µM (top of the series)
# Method in brief: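 Cells seeded at 5,000 per well were treated with compounds over a concentration series and loaded with oleic acid (400 uM, as added). Lipid droplet fluorescence (488 nm excitation, 500-530 nm channel) was read by laser-scanning cytometry and normalized to 20 uM Triacsin C.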
# [11] = biological target: Glucocorticoid receptor (Homo sapiens) (UniProt P04150); assay: GR-GFP Redistribution (AID 450;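 active means compounds whose dose series gives a full or clear partial fitted curve of increased nuclear translocation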; further: potency means the concentration at half of the fitted maximal effect); conditions: U2OS GR-GFP nuclear translocation, laser cytometry, 2 h
# [12] = Confirmation and Secondary Assay for Modulators of Hemoglobin Beta Chain Splicing at IVS2 654 locus (AID 910; active means well fitted curve in the direction sought with a large enough effect; an effect the other way counts as inactive or inconclusive;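 further: HeLa cells stably carrying EGFP split by mutant beta-globin IVS2-654 intron; per-well total GFP intensity by laser scanning cytometry after 2-day treatment; % of control where 0% means no effect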); conditions: HeLa EGFP-654 splicing reporter, GFP fluorescence, 48 h; series mostly up to 38.3 µM
# Method in brief: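 Readout: per-well total peak green fluorescence (488 nm ex, 500–520 nm em) from objects 5–250 µm, reflecting correct splicing of an EGFP-654 reporter. Compounds were applied for 2 days at 37 °C to overnight-plated HeLa EGFP-654 cells; controls were DMSO and 500 nM IVS2-654 PNA.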
# [13] = Confirmation and Secondary Assay for Modulators of Hemoglobin Beta Chain Splicing at IVS2 705 locus (AID 930; active means well fitted curve in the direction sought with a large enough effect; an effect the other way counts as inactive or inconclusive;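 further: HeLa cells stably expressing the EGFP-705 splicing reporter; GFP fluorescence per well restored by corrected splicing of the IVS2-705 intron in EGFP; % of control where 0% means no effect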); conditions: HeLa EGFP-705 splicing reporter, GFP fluorescence, 48 h; series mostly up to 38.3 µM
# Method in brief: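 Splice-correction reporter: EGFP cDNA split by beta-globin intron 2 bearing the 705 mutation, stably in HeLa. Compound incubation 2 days, 37C; fluorescent objects 5-250 µm summed per well.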
# [14] = biological target: Ubiquitin carboxyl-terminal hydrolase 1 (Homo sapiens) (UniProt O94782); assay: Inhibitors of USP1/UAF1: Pilot qHTS (AID 504865; active means well fitted curve in the direction sought with a large enough effect; an effect the other way counts as inactive or inconclusive;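 further: rhodamine fluorescence freed from ubiquitin-rhodamine substrate followed over time; top concentration of the series differs between compounds; on the % scale 0 is the no-effect control and ±100 the full control effect; nearly all actives have a fitted effect of over 35% in size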); conditions: purified USP1/UAF1, Ub-rhodamine cleavage fluorescence; series mostly up to 54.9 µM
# Ubiquitin carboxyl-terminal hydrolase 1 (Homo sapiens), sequence (O94782 whole entry, looked up): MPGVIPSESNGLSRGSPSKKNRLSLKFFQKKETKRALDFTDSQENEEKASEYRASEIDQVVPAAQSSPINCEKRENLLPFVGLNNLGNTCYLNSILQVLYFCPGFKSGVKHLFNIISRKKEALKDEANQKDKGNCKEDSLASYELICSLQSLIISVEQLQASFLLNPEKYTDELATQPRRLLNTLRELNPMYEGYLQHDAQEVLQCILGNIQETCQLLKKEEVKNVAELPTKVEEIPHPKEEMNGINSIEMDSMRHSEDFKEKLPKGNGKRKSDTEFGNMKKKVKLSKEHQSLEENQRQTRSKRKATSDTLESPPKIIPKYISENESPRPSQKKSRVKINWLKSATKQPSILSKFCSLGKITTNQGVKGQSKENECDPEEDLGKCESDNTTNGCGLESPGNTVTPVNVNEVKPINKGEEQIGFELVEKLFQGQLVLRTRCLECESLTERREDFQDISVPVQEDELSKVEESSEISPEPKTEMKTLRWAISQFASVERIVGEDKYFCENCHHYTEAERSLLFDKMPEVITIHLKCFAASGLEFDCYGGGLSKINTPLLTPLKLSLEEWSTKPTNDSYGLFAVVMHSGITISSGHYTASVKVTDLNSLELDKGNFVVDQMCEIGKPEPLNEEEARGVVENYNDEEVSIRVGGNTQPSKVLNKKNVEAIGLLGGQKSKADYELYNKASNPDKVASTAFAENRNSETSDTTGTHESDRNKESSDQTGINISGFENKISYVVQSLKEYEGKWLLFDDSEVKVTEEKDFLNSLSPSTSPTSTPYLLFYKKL
# Method in brief: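 USP1/UAF1 complex (1nM) preincubated with compound 15 min at room temperature, then Ub-Rho substrate (150nM final) added. Fluorescence read kinetically at 480/540 nm, 6 reads every 60 seconds. Buffer: 50mM HEPES pH 7.8, 0.5mM EDTA, 0.1 mg/ml BSA, 1mM TCEP, 0.01% Tween-20.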
# [15] = biological target: Cytochrome P450 2C19 (Homo sapiens) (UniProt P33261); assay: qHTS Assay for Inhibitors and Substrates of Cytochrome P450 2C19 (AID 899; active means well fitted curve in the direction sought with a large enough effect; an effect the other way counts as inactive or inconclusive; further: nearly all actives have a fitted effect of over 60% in size; further: potency means the concentration at half of the fitted maximal effect); conditions: recombinant CYP2C19, luciferin-H EGE luminescence; series mostly up to 57.1 µM
# Cytochrome P450 2C19 (Homo sapiens), sequence (P33261 whole entry, looked up): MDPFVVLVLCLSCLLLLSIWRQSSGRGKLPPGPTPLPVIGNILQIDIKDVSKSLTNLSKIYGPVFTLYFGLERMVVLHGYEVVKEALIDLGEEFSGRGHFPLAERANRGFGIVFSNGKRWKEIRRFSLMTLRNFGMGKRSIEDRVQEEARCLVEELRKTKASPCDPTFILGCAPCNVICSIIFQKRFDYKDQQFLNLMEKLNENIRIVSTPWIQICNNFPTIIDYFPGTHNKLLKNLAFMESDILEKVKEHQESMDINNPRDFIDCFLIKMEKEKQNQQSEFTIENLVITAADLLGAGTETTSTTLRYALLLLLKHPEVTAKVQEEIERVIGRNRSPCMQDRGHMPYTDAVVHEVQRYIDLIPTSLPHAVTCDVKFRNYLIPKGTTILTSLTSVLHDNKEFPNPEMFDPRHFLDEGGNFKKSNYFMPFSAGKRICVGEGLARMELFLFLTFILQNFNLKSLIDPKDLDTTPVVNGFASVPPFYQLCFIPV
# Method in brief: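 Luminescence readout of luciferin formed from 10uM Luciferin-H EGE (KM level) by 5 nM CYP2C19 in 50mM KPO4. 60 min NADPH-driven reaction at 37C after 10 min compound preincubation; data scaled to 57uM ketoconazole inhibition.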
# [16] = qHTS Assay for Identification of Small Molecule Agonists for Hypoxia Response Element Signaling Pathway (AID 914; active means well fitted activation curve with a large enough effect in the signal ratio, with a control signal flat, not every such curve was filed as active; the % refers to the signal ratio; further: % of control where 0% means no effect); conditions: ME-180 (cervical carcinoma) HRE-bla reporter, beta-lactamase ratio, CoCl2, 17 h; activation: stronger effect = higher value
# Method in brief: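 Cells were plated overnight, pin-dosed with compound in a titration series, co-stimulated with EC50 CoCl2 and incubated 17 hours at 37 degrees Celsius. CCF4 substrate was then loaded, and AC50 values came from the 460nm/530nm ratio.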
# [17] = biological target: 3',5'-cyclic-AMP phosphodiesterase 4B (Homo sapiens) (UniProt Q07343); assay: qHTS Assay for Inhibitors of PDE-IV (AID 607; active means well fitted activation curve with a large enough effect in the main read-out, with a control signal flat, not every such curve was filed as active; further: % of control where 0% means no effect); conditions: HEK293 ACTOne CNG channel cells, membrane potential fluorescence; series mostly up to 22.9 µM
# 3',5'-cyclic-AMP phosphodiesterase 4B (Homo sapiens), sequence (Q07343 whole entry, looked up): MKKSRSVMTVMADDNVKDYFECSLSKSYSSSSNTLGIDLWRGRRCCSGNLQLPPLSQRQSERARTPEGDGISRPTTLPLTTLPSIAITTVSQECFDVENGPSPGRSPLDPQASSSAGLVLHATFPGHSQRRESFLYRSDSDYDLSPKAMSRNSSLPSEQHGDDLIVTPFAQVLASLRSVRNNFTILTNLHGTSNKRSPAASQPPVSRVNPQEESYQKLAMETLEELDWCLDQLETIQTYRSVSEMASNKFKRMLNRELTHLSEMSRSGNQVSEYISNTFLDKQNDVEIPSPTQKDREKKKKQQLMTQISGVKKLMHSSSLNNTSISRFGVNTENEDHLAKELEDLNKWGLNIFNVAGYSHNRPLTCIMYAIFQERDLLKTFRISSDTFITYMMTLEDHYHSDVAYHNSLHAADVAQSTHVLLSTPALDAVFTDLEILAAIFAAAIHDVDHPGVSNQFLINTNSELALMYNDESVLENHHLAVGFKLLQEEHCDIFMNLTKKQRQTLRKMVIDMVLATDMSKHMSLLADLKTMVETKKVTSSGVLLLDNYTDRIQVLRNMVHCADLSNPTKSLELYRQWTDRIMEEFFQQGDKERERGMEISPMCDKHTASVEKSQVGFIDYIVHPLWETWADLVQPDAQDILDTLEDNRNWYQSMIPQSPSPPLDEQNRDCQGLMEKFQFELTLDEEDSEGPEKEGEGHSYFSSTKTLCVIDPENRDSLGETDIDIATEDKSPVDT
# Method in brief: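 Live HEK293 cells with a modified cyclic nucleotide-gated (CNG) channel report intracellular cAMP via membrane-potential dye fluorescence (ex 535/em 590 nm). Endogenous PDE-IV was targeted. Compounds were tested at up to 22.9 uM final; RO 20-1724 100 uM served as control.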
# [18] = biological target: Cytochrome P450 2D6 (Homo sapiens) (UniProt P10635); assay: qHTS Assay for Inhibitors and Substrates of Cytochrome P450 2D6 (AID 891; active means well fitted curve in the direction sought with a large enough effect; an effect the other way counts as inactive or inconclusive;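 further: luciferin methyl ether substrate demethylated by CYP2D6 with NADPH regeneration; on the % scale 0 is the no-effect control and ±100 the full control effect; nearly all actives have a fitted effect of over 60% in size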); conditions: recombinant CYP2D6, luciferin-ME EGE luminescence; series mostly up to 57.1 µM
# Cytochrome P450 2D6 (Homo sapiens), sequence (P10635 whole entry, looked up): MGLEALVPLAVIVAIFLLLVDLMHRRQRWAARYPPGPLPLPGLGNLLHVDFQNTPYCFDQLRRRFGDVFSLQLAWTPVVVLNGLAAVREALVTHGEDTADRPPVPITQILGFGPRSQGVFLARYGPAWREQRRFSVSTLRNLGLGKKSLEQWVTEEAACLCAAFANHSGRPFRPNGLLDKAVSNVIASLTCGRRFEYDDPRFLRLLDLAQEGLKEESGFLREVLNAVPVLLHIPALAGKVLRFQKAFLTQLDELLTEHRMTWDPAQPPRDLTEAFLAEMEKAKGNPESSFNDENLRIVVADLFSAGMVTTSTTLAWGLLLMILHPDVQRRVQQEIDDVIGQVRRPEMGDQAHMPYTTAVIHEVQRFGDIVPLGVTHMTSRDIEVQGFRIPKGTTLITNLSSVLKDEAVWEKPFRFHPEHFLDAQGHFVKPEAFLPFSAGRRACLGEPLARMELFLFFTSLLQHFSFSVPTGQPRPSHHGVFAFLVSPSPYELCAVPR
# Method in brief: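 Human CYP2D6 (5 nM) with 30 uM Luciferin-ME EGE (at Km) in 100 mM KPO4, compound preincubated 10 min, then NADPH regeneration system for 60 min at room temperature. Luciferin read by luminescence; normalized to 1.43 uM quinidine.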
# [19] = measured here: cell count channel max response
# [20] = measured here: lipid channel max response
SMILES,Potency [1],"activity change, negative = inhibition [2]",Potency [3],"activity change, negative = inhibition [4]","activity, negative = inhibition [5]",Potency [6],Potency [7],Potency [8],Potency [9],"activity change, negative = inhibition [10]","max response [10, 19] [%]","max response [10, 20] [%]",Potency [11],Potency [12],outcome [13],Potency [14],Potency [15],activation [16],Potency [17],Potency [18]
O=C(c1cnccn1)N1CCC2(CCCN(c3cccc(-c4ccccc4)c3)C2)CC1,> 11.4 µM (inactive),-16.1% (inactive),20 µM (active),5.03% (inactive),-8.34% (inactive),> 46 µM (inactive),inactive,2 µM (active),inactive,-1.76% (inactive),20.5,18.4,,,,,,,,
CN(C)Cc1ccccc1-c1ccc2ncnc(N(C)Cc3ccco3)c2c1,> 11.4 µM (inactive),3.42% (inactive),2 µM (active),,-16.1% (inactive),> 46 µM (inactive),inactive,,inactive,3.94% (inactive),7.91,12.6,> 46 µM (inactive),inactive,inactive,inactive,,,,
COc1ccc2[nH]cc(CCNc3nc(-c4ccoc4)nc4ccccc34)c2c1,8.61 µM (active),-4.09% (inactive),0.398 µM (active),,-9.95% (inactive),> 46 µM (inactive),inactive,3.16 µM (active),inactive,9.94% (inactive),6.9,18.2,> 46 µM (inactive),inactive,inactive,,1.58 µM (active),-13.1% (inactive),,
COc1ccccc1CN1CC[C@@]2(CCCN(C(=O)c3cc(C(F)(F)F)cc(C(F)(F)F)c3)C2)C1,> 11.4 µM (inactive),-0.111% (inactive),15.8 µM (active),,4.98% (inactive),> 46 µM (inactive),inactive,,,2.5% (inactive),2.09,7.48,,,,,,,inactive,
Cc1noc(C)c1-c1nccc(N2CCNCC2)n1,> 11.4 µM (inactive),14.5% (inactive),,-5.44% (inactive),-0.568% (inactive),> 46 µM (inactive),inactive,,,6.06% (inactive),6.93,14.7,> 46 µM (inactive),inactive,inactive,inactive,,,inactive,
O=C(c1cc(C(F)(F)F)cc(C(F)(F)F)c1)N1CCC2(CC1)CN(Cc1ccccc1)C2,> 11.4 µM (inactive),-4.34% (inactive),inactive,,9.42% (inactive),> 46 µM (inactive),inactive,,,1.87% (inactive),22.2,24.8,,,,,,,inactive,
CN(C)C(=O)c1ccc(-c2nc(N(C)C)c3ccccc3n2)cc1,> 11.4 µM (inactive),-11.7% (inactive),,16.5% (inactive),2.64% (inactive),> 46 µM (inactive),inactive,,inactive,8.51% (inactive),8.15,13.9,> 46 µM (inactive),inactive,inactive,inactive,inactive,,inactive,
O=c1cnc2cnc(N3CCOCC3)nc2n1C[C@H]1CCCO1,> 11.4 µM (inactive),2.78% (inactive),10 µM (active),,-3.88% (inactive),> 46 µM (inactive),inactive,,inactive,5.43% (inactive),13.3,22.5,> 9.22 µM (inactive),,,,,9.58% (inactive),inactive,
COc1ccc(Oc2ncc3nc(-c4cc(F)cc(F)c4)c(=O)n(C)c3n2)cc1,> 11.4 µM (inactive),18.9% (inactive),3.16 µM (active),-15.3% (inactive),,> 46 µM (inactive),inactive,5.01 µM (active),inactive,-5.54% (inactive),13.4,-2.06,> 9.22 µM (inactive),,,,,,,
COCC(=O)N1CCC2(CC1)CN(Cc1nccs1)C2,> 11.4 µM (inactive),-21.4% (inactive),inactive,,,> 46 µM (inactive),inactive,inactive,,3.6% (inactive),4.27,13.5,,,,,inactive,,inactive,inactive
CC(C)CN1CC[C@@]2(CCCN(C(=O)c3cc(C(F)(F)F)cc(C(F)(F)F)c3)C2)C1,> 11.4 µM (inactive),-5.91% (inactive),25.1 µM (active),,11.2% (inactive),> 46 µM (inactive),inactive,,inactive,1.55% (inactive),13.4,17.5,,,,,,,inactive,
COc1ccc(NC(=O)N2CC[C@@]3(CCCN(C(=O)c4cc(C(F)(F)F)cc(C(F)(F)F)c4)C3)C2)cc1,> 11.4 µM (inactive),-20.8% (inactive),inactive,12.7% (inactive),-6.2% (inactive),> 46 µM (inactive),inactive,,inactive,6.21% (inactive),0.894,10.8,,,,,,,inactive,

# Reference: PubChem BioAssay (NCATS)
